JMJD2E inh: qHTS Assay for Inhibitors of Human Jumonji Domain Containing 2E (JMJD2E) | JMJD2E catalytic domain, FDH-coupled NADH fluorescence (FDH is formaldehyde dehydrogenase) | Potency, µM (doses to about 57.1 µM), for the others: at the top dose activity change, negative = inhibition, most hits filed as inhibitors | 230,000 tested, 1.6% active | AID 2147, 2009; active = well fitted inhibition curve with a large enough effect, not every such curve was filed as active; inconclusive = small, poorly fitted or top-dose-only effect, or another doubt; inactive = no such curve, though single readings can be large or run the other way;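 note: potency is the fitted concentration of half-maximal effect; 0% = wells with enzyme and -100% = buffer wells without enzyme; nearly all actives have a fitted effect of over 50% in size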
Lamin A splicing: qHTS Assay for Modulators of Lamin A Splicing. 200,000 tested, 0.01% active. Potency, µM (top dose mostly 46.1 µM), without a hit: at the highest dose ratio change, negative = inhibition, actives largely listed as inhibitors. HeLa LMNA splicing GFP/RFP minigene ratio, 48 h. AID 1487, 2009; active = well fitted inhibition curve with a large enough effect in the signal ratio, with a control signal flat, not every such curve was filed as active; inconclusive = small, poorly fitted or top-dose-only effect, or effect the other way, or a change in a side signal; the % refers to the signal ratio; note: potency is the fitted concentration of half-maximal effect; % is set by controls: 0 for no effect and ±100 for the full control effect
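S3 HeLa cells stably expressing lamin A-EGFP splicing minigene plus DsRed2, 600 cells/well, 48 h compound exposure at 37C. Laser-scanning cytometry; analysed as GFP (500-530 nm)/RFP (575-640 nm) total intensity ratio; 0.5% DMSO vehicle.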
CBFb-RUNX1 inh: qHTS Assay for Compounds Blocking the Interaction Between CBF-beta and RUNX1 for the Treatment of Acute Myeloid Leukemia | Runt-related transcription factor 1 (Homo sapiens) + Core-binding factor subunit beta … | AlphaScreen CBFb-His/RUNX1-biotin binding, biochemical | Potency, µM (highest dose often 59.8 µM), for inactives: at the highest dose activity, negative = inhibition, most hits filed as inhibitors | 230,000 tested, under 10 active | AID 1477, 2009; note: % of control where 0% means no effect
Target sequence (Q01196 whole entry, looked up): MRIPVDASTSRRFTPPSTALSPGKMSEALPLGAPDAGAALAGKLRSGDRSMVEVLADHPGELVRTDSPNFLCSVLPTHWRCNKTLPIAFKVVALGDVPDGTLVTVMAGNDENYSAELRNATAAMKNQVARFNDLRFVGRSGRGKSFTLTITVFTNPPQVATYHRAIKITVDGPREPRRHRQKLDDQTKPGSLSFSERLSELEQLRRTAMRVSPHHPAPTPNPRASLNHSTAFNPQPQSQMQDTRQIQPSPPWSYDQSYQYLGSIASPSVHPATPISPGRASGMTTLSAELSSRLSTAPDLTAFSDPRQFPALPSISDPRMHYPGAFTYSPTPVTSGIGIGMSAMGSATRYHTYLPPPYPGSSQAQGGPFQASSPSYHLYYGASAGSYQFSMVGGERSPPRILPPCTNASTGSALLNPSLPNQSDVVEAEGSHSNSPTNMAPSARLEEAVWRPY
Target sequence (Q13951 whole entry, looked up): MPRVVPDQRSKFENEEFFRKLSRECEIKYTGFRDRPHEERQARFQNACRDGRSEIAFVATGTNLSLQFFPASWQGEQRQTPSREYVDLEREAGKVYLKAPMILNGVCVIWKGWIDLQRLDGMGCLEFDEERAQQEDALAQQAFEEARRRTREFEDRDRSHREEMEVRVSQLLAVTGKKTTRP
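Proteins preincubated together for 20 min at RT before compound addition; 15 min later, nickel and streptavidin beads were added and left 90 min prior to AlphaScreen measurement.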
Tau fluor cs: Counterscreen qHTS for Inhibitors of Tau Fibril Formation, Fluorescence Polarization; 280,000 tested, 0.93% active; Potency, µM (top dose mostly 57.7 µM), inactives show at the highest dose activity change, negative = decrease; tau K18 P301L Alexa594 fluorescence, heparin fibrillization; note: potency is the fitted concentration of half-maximal effect; % is set by controls: 0 for no effect and ±100 for the full control effect; nearly all actives have a fitted effect of over 55% in size
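Human tau K18 P301L (15 uM unlabeled, 0.24 uM Alexa 594-labeled) in 100 mM sodium acetate pH 7 with 20 uM heparin, 6 hr at 37 C. ThT 30 uM added, 1 hr ambient; Alexa 594 FP and total fluorescence read at 555/632 nm.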
Tau FP inhib: qHTS for Inhibitors of Tau Fibril Formation, Fluorescence Polarization | 280,000 tested, 0.39% active | Microtubule-associated protein tau (Homo sapiens), P10636 | Potency, µM (top dose mostly 57.7 µM), inactives show at the highest dose activity, negative = inhibition, actives largely listed as inhibitors | K18 P301L tau heparin fibrillization, Alexa594 FP, 6 h; note: potency is the fitted concentration of half-maximal effect; % is set by controls: 0 for no effect and ±100 for the full control effect; nearly all actives have a fitted effect of over 55% in size
Target sequence (P10636 561-689 P618L limits assumed): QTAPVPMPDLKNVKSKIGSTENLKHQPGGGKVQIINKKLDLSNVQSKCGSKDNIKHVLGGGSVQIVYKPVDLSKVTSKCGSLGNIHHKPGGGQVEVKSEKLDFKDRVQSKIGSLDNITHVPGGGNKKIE
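Human tau K18 […] P301L fragment, 15 uM unlabeled plus 0.24 uM Alexa 594-labeled tau (final), with compound and 20 uM heparin in 100 mM sodium acetate pH 7; 6 hr at 37 C, then Alexa 594 FP read.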
Tau ThT inhib: qHTS for Inhibitors of Tau Fibril Formation, Thioflavin T Binding | 270,000 tested, 2.1% active | Microtubule-associated protein tau (Homo sapiens), P10636 | Potency, µM (highest dose often 57.4 µM), for inactives: top-dose activity, negative = inhibition, usual class: inhibitors | recombinant tau K18 P301L (four-repeat tau fragment), heparin-induced fibrillization, ThT fluorescence; note: potency is the fitted concentration of half-maximal effect; % is set by controls: 0 for no effect and ±100 for the full control effect; nearly all actives have a fitted effect of over 55% in size
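In this qHTS, human K18 P301L tau is incubated with compound and heparin for 6 hr at 37 C, and Thioflavin T fluorescence then reports fibril load.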
* marks the source's active call; other numbers are inactive results; ? = inconclusive; . = no result shown; ! = a repeat was not active; [ ] = another dose, or the depositor's remark. An excerpt weighted towards active compounds, which were near 3.2% of everything screened. Unless noted, calls come from the whole dose curve; as a rule, active = well fitted curve in the direction sought with a large enough effect; inconclusive = small, poorly fitted or top-dose-only effect, or another doubt; inactive = no such curve, though single readings can be large; an effect the other way counts as inactive or inconclusive.

SMILES | JMJD2E inh | Lamin A splicing | CBFb-RUNX1 inh | Tau fluor cs | Tau FP inhib | Tau ThT inhib
Cc1ccc(OCCCN2C(=O)C(=O)c3cccc(C)c32)cc1 | 1% | -5% | -13% | -12% | 3% | ?
C/C(=N\NC(=O)c1ccc(N/N=C(\C)c2ccc(O)cc2)cc1)c1ccc(O)cc1 | ? | -10%[46 µM] | -5% | 16µM*[quencher] | ? | 3.2µM*
CC(=O)c1ccc2c(c1)Nc1ccccc1S2 | 1% | -10% | 1% | ? | ? | ?
CNC(=S)N(CCc1c(C)[nH]c2ccccc12)Cc1ccco1 | -25% | . | -26% | -29% | 7% | -11%
Oc1ccc(NC(=S)N=Nc2c(O)[nH]c3ccccc23)cc1 | -4% | ? | -25% | ? | 4% | 14µM*
O=[N+]([O-])c1cc([N+](=O)[O-])c2cccnc2c1Oc1ccccc1O | 22µM* | ? | ? | -13% | 0% | ?
O=C(Nc1ccccc1)N1CCN(c2ccccn2)CC1 | ? | -1% | -2% | -13% | -8% | -16%
CCCn1c(C)nc2c(NCCN(C)C)nc(C)nc21 | -27% | . | 19% | -6% | -10% | -5%
NS(=O)(=O)c1nn2cc(-c3ccccc3)nc2s1 | . | . | 5% | . | . | .
Nc1nc(-c2ccccc2)c(-c2ccccc2)s1 | -8% | 8% | -8% | ? | 12% | -4%
CCN1/C(=C/c2ccc3cc(C)ccc3[n+]2C)Sc2ccc3sccc3c21 | -9% | ? | ? | 3.2µM*[fluorescent] | 4% | 1.6µM*
Cc1cccc(OCC(=O)Nc2c(C(=O)N3CCN(c4ccccc4)CC3)oc3ccccc23)c1 | . | . | . | -3% | 6% | 3%
OCC(O)C(O)C(O)C(O)CO (centres undefined) | . | ? | -2% | -2% | -6% | -1%
CCOC(=O)Cc1csc(NC(=O)c2sc3nc4ccc(CC)cc4cc3c2N)n1 | ? | 2% | 4% | -28% | 3% | 8.9µM*
c1ccc2c(-c3csc(-c4ccncc4)n3)c[nH]c2c1 | -6% | . | 2% | 13µM*[quencher] | -6% | 3.2µM*
CCCCC1=CC2=C(c3ccco3)C(=O)C(C)(OC(=O)c3ccc(OC)cc3)C(=O)C2=CN1CCc1ccccn1 (centres undefined) | 8.9µM*! | ? | 6%[13.1 µM] | 0%[11.6 µM] | -4%[11.6 µM] | ?
O=C(/C=C/c1c[nH]c2ccccc12)c1ccccc1 | -1% | ? | ? | 0% | ? | 9%
COc1cccc(C(=O)N2c3ccc(C)cc3C(C)(c3ccccc3)CC2(C)C)c1 (centres undefined) | . | . | . | -8% | -5% | -14%
COc1ccc2c(c1)CCc1sc(NC(=O)c3ccc(Cl)cc3)nc1-2 | . | . | . | 8.9µM*[quencher] | ? | 11µM*
O=[N+]([O-])c1cc(Br)c(O)c(/C=N/Nc2nnnn2-c2cccc3ccccc23)c1 | ? | 6% | ? | ? | ? | 16µM*
Cc1ccc(C)c(N2CCN(C(=O)c3cc4cc5ccc(C)cc5nc4s3)CC2)c1 | . | . | . | -1% | -4% | -2%
Cc1ccc(C)c(N2CCN(c3nc4ccccc4c(=O)n3-c3ccccc3)CC2)c1 | . | . | . | -18% | -13% | -6%
O=C(O)c1ccccc1C(=O)Nc1ccccc1 | -3% | -5% | -2% | 8% | 5% | -7%
Cc1ccc(N=c2ssnc2Cl)cc1 | 11µM* | 15% | -20% | -25% | ? | 14µM*
CCN1CCN(c2cc(C)c3cc(NC(=O)/C=C/c4ccc(C)cc4)ccc3n2)CC1 | . | . | . | 14µM*[quencher] | 10% | 4.5µM*
SMILES | JMJD2E inh | Lamin A splicing | CBFb-RUNX1 inh | Tau fluor cs | Tau FP inhib | Tau ThT inhib
CCOC(=O)C1=C(C)OC(N)=C(C#N)C1c1ccsc1 (centres undefined) | -9% | 5% | 5% | -14% | -13% | ?
O=c1cc(-c2ccc(O)cc2)oc2cc(O)cc(O)c12 | 11µM*! | ? | ? | ? | ? | 16µM*
Cc1ccccc1NC(=O)/C(=C/c1ccccc1)c1ccccc1 | -5% | 19% | 14% | -12% | -2% | ?
Cc1ccc2nc(N/N=C\c3ccc([N+](=O)[O-])o3)nc(-c3ccccc3)c2c1 | 0% | ? | -14% | 10µM*[quencher] | 13% | 3.2µM*
C=CCNc1nc(-c2sc(NC(=O)CC)nc2C)cs1 | 0% | -6% | -4% | ? | -2% | ?
CNC(=O)C1CCC(Cn2c(=O)c3sccc3n(CC(=O)Nc3cc(C)cc(C)c3)c2=O)CC1 (centres undefined) | . | -1%[46 µM] | . | -2% | -1% | 8%
O=C1c2ccccc2C(=O)N1CCSc1ncn[nH]1 | 5% | -2% | 13% | -3% | 2% | 5%
O=C(Nc1ccccc1)Nc1cccc(Cl)c1 | 1% | ? | 4% | ? | ? | 10%
Cc1c(NC(=S)N/N=C/c2cc([N+](=O)[O-])ccc2O)c(=O)n(-c2ccccc2)n1C | 8.9µM* | . | . | -26% | -1% | 32µM*
CC(=O)C1=C(c2ccccc2)NC(=O)NC1c1ccc(O)c(O)c1 (centres undefined) | ? | . | ? | -17% | -9% | ?
Cc1cc([N+](=O)[O-])c(C)cc1-c1ccc(/C=N/NC(=O)c2cccnc2)o1 | -17% | -15%[46 µM] | 1% | ? | ? | 7.1µM*
COC(=O)N/N=C/c1cn(Cc2ccccc2Cl)c2ccccc12 | -3% | ? | -5% | ? | 10% | -15%
CCC1=NN2C(=N)/C(=C\c3ccc(SCc4ccco4)o3)C(=O)N=C2S1 | -9% | 13% | ? | -29% | 6% | 10µM*
CN=c1scc(C)n1/N=C/c1ccc(O)c(O)c1O | 7.9µM* | 9% | ? | ? | 25µM* | 7.1µM*
Fc1ccccc1-c1ccc(/C=N/Nc2nc3ccccc3[nH]2)o1 | ? | ? | 15% | 14µM*[quencher] | 9% | 6.3µM*
COc1ccc(C2CC(=O)c3c([nH]c(C(=O)OCCOc4ccccc4)c3C)C2)cc1OC (centres undefined) | . | . | . | -12% | -10% | 0%
COc1cccc2[nH]c3c(N4CCCCC4)ncnc3c12 | 1% | ? | 15% | -2% | 3% | 3%
CCN(CC)S(=O)(=O)c1ccc(/C=C/C(=O)Nc2ccc(N3CCOCC3)cc2)cc1 | 4% | . | -11% | 32µM*[quencher] | ? | 16µM*
COc1cc(/C=C2\C(=O)NN(c3ccccc3)C2=O)cc([N+](=O)[O-])c1O | -15% | . | -23% | -30% | -6% | 11µM*
